In PubChem BioAssay (NCI):
About 83,000 compounds went through this panel and 20% of them were active in at least one assay; those are over-represented in the sample as a whole.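 For each line, cells grew in 96-well plates with the test compound present at a single concentration for 48 hours.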 Unmarked numbers belong to inactive results. Activity calls are given as the source filed them. How the source made its calls: active means growth percent below 10; inactive means the rest.

These molecules were tested on HCT-116 colon (assay: NCI-60 one-dose screen, 48 h (100 = growth as untreated, 0 = no growth, -100 = all killed)). Conditions: 10 µM unless noted.

In order of falling growth:
1. COS(=O)(=O)CCN(CCOS(C)(=O)=O)S(C)(=O)=O  100%
2. NC(N)=N/N=C\c1ccc(OCc2ccccc2)cc1  61%
3. CCN(CC)CCC(CNc1ccnc2cc(Cl)ccc12)c1ccc(O)cc1 (stereo not drawn)  49.5%
4. COc1ccc(-c2nc(-c3cc(OC)cc(OC)c3)[nH]c2-c2ccc(OC)cc2)cc1  40.8%

For `N#Cc1nc(-c2cccc(Br)c2)cc(-c2ccc(Nc3nc(N4CCCCC4)nc(N4CCCCC4)n3)cc2)c1N`, the growth was -60.4% (active).

What follows are molecules tested on HCC-2998 colon in the same assay as above. Conditions: 10 µM unless noted.

In order of rising growth:
1. COCCOCCOCc1n(Cc2ccc3ccccc3n2)c2ccccc2[n+]1Cc1ccc2ccccc2c1  12.8%
2. COc1ccc(Sc2[nH]c(C=O)c3ccccc23)cc1  16.3%
3. COc1ccc(-c2cn(-c3cccc(C(=O)/C=C/c4ccc(O)c(OC)c4)c3)c(=O)[nH]2)cc1  17.5%
4. N#Cc1nc(-c2cccc(Br)c2)cc(-c2ccc(Nc3nc(N4CCCCC4)nc(N4CCCCC4)n3)cc2)c1N  18.2%
5. Cc1n(Cc2ccc3ccccc3n2)cc[n+]1Cc1ccc2ccccc2c1  19.8%
6. COc1ccc(-c2nc(-c3cc(OC)cc(OC)c3)[nH]c2-c2ccc(OC)cc2)cc1  42.9%
7. Nc1nonc1-c1nc2ccccc2n1Cc1ccc(F)cc1  58.8%
8. Cc1cc(C)c2c(n1)sc1c(Nc3ccc(O)cc3)ncnc12  63.3%
9. CS(=O)(=O)Nc1cc(-c2cc3ncc(C#N)c(Nc4ccc(Oc5ccccc5)c(Cl)c4)c3s2)cnc1Cl  64.5%
10. CNC(=O)c1ccccc1Sc1ccc2c(/C=C/c3ccccn3)n[nH]c2c1  68.9%
11. COc1cc(Nc2ccnc3ccc(Br)cc23)cc(OC)c1OC  71.4%
12. CC(=O)O[C@H]1[C@H](CC#CC#CC[C@@H]2C[C@]3(C)[C@H]4CC=C5[C@H]6[C@@H](C)[C@H](C)CC[C@]6(C(=O)NCCN(CCN)CCN)CC[C@@]5(C)[C@]4(C)CC[C@H]3C(C)(C)[C@H]2OC(C)=O)C[C@]2(C)[C@H]3CC=C4[C@H]5[C@@H](C)[C@H](C)CC[C@]5(C(=O)NCCN(CCN)CCN)CC[C@@]4(C)[C@]3(C)CC[C@H]2C1(C)C  72.3%
13. CC(=O)c1c(C)nc(-c2cc(C)cc(Cl)c2)nc1-c1cccc(Oc2ccccc2)c1  77.6%
14. CCN(CC)Cc1cc(Nc2nc(NC3CCC(N(C)C)CC3)c3ccccc3n2)ccc1OC (stereo not drawn)  81.3%
15. NC(N)=N/N=C\c1ccc(OCc2ccccc2)cc1  82.3%
16. Cc1cc(N=Nc2ccc(-c3ccc(N=Nc4ccc(O)c(C(=O)O)c4)cc3)cc2)c(N)c(N=Nc2ccc(C(=O)O)cc2)c1N  87.7%
17. CCN(CC)CCC(CNc1ccnc2cc(Cl)ccc12)c1ccc(O)cc1 (stereo not drawn)  88.9%
18. Cc1ccccc1N1C(c2ccccc2)=NNC12C=CC(=O)c1c(O)cccc12 (stereo not drawn)  90.3%
19. O=[N+]([O-])c1cccc(N=C(Nc2cccc([N+](=O)[O-])c2)c2ccccc2)c1  93.2%
20. CN(C)c1ccc(C(c2ccccc2)c2ccc(N(C)C)cc2)cc1  95.7%
21. COS(=O)(=O)CCN(CCOS(C)(=O)=O)S(C)(=O)=O  98%
22. FC(F)(F)c1ccc(/C=N/Nc2nnc3n2N=C(c2ccc(Cl)cc2)CS3)cc1  98.7%
23. [Ag].[Ag].[NH-]S(=O)(=O)c1ccc(N=Nc2cc(N=Nc3ccc(S([NH-])(=O)=O)cc3)c3c(NC(=O)C(Cl)Cl)cccc3c2OC(=O)C(Cl)Cl)cc1.[c-]1nccs1.[c-]1nccs1  99.1%
24. COc1cc2c(cc1OCCCOc1cc3c(cc1OC)C(=O)N1CCC[C@H]1C=N3)C=CC(C)(C)O2  100%
25. C=CCn1c(C)nc2cc(Nc3nc(N4CCOCC4)nc4nc[nH]c34)ccc21  100%
26. O=c1[nH]cnc2nc[nH]c12  101%
27. c1ccc(C2=Nc3ccccc3SC2)cc1  104%
28. Fc1ccc2nc(-c3ccc(-c4noc(-c5ccc(Cl)cc5)n4)cc3)[nH]c2c1  106%
29. CCNS(=O)(=O)c1ccc(C)cc1  106%
30. COc1ccc(C2C3CCc4ccccc4C3=NN2C(=O)c2cc(OC)c(OC)c(OC)c2)cc1O (stereo not drawn)  110%

For `OC(c1cc(-c2ccc(C(F)(F)F)cc2)nc(-c2ccc(C(F)(F)F)cc2)c1)C1CCCCN1` (stereo not drawn), the growth was -70.8% (active).
In the case of `CC1(C)C(N(O)C(=O)Nc2ccc(Cl)cc2)N(c2ccc(Cl)cc2)C(=O)N1CC(=O)N/N=C/C=C/c1ccc([N+](=O)[O-])o1` (stereo not drawn), the growth is reported as -90.6% (active).

The molecules below were run on KM12 colon in the same assay as above. Conditions: 10 µM unless noted.

`COc1ccc(-c2cn(-c3cccc(C(=O)/C=C/c4ccc(O)c(OC)c4)c3)c(=O)[nH]2)cc1` was tested, and the growth was -58.7% (active).
`CN1CCN(Cc2ccc(NC(=O)c3cncc(C#Cc4ccc(N)nc4)c3)cc2C(F)(F)F)CC1` was tested, and the growth was 5.75% (active).
In the case of `COCCOCCOCc1n(Cc2ccc3ccccc3n2)c2ccccc2[n+]1Cc1ccc2ccccc2c1`, the growth is reported as -41.5% (active).
For `OC(c1cc(-c2ccc(C(F)(F)F)cc2)nc(-c2ccc(C(F)(F)F)cc2)c1)C1CCCCN1` (stereo not drawn), the growth was -87.7% (active).
With `Cc1nc2c(-c3cnc(N)nc3)nc(N3CCOCC3)nc2n1C(C)C` the growth was 5.78% (active).
In the case of `Cc1n(Cc2ccc3ccccc3n2)cc[n+]1Cc1ccc2ccccc2c1`, the growth is reported as 5.21% (active).
With `C=C1NC(=O)C(C(C)CC)NC(=O)C2CSCC(NC(=O)CCC(=O)O)C(=O)NC(Cc3ccccc3)C(=O)NC(C)C(=O)NC(CC(C)CC)C(=O)NC(C(=O)NC(Cc3ccccc3)C(=O)N3CCCC3C(=O)N2)C(C)OC(=O)C(CO)NC(=O)C(C(O)COC)N(C)C(=O)C(C(C)C)NC(=O)C(CC(C)CC)NC1=O` (stereo not drawn) the growth was 2.09% [6 µM] (active).
In the case of `N#Cc1nc(-c2cccc(Br)c2)cc(-c2ccc(Nc3nc(N4CCCCC4)nc(N4CCCCC4)n3)cc2)c1N`, the growth is reported as -1.24% (active).

In order of rising growth:
1. CNC(=O)c1ccccc1Sc1ccc2c(/C=C/c3ccccn3)n[nH]c2c1  17.2%
2. COc1cc(Nc2ccnc3ccc(Br)cc23)cc(OC)c1OC  21%
3. COc1ccc(Sc2[nH]c(C=O)c3ccccc23)cc1  22%
4. CC1(C)C(N(O)C(=O)Nc2ccc(Cl)cc2)N(c2ccc(Cl)cc2)C(=O)N1CC(=O)N/N=C/C=C/c1ccc([N+](=O)[O-])o1 (stereo not drawn)  23.1%
5. Nc1nonc1-c1nc2ccccc2n1Cc1ccc(F)cc1  30.5%
6. CC(=O)c1c(C)nc(-c2cc(C)cc(Cl)c2)nc1-c1cccc(Oc2ccccc2)c1  30.7%
7. COc1ccc(-c2nc(-c3cc(OC)cc(OC)c3)[nH]c2-c2ccc(OC)cc2)cc1  46.5%
8. C[C@@H]1C[C@H](N)C[C@H](c2ccncc2NC(=O)c2ccc(F)c(-c3c(F)cccc3F)n2)C1  48.3%
9. Cc1cc(C)c2c(n1)sc1c(Nc3ccc(O)cc3)ncnc12  50.3%
10. CS(=O)(=O)Nc1cc(-c2cc3ncc(C#N)c(Nc4ccc(Oc5ccccc5)c(Cl)c4)c3s2)cnc1Cl  56.8%
11. CCN(CC)Cc1cc(Nc2nc(NC3CCC(N(C)C)CC3)c3ccccc3n2)ccc1OC (stereo not drawn)  61.1%
12. NC(N)=N/N=C\c1cccc(OCc2ccccc2)c1  68.3%
13. C=CC[C@]1(O)CC[C@H]2[C@@H]3CCc4cc(O)ccc4[C@H]3CC[C@@]21C  76.8%
14. FC(F)(F)c1ccc(/C=N/Nc2nnc3n2N=C(c2ccc(Cl)cc2)CS3)cc1  76.9%
15. Cc1ccccc1N1C(c2ccccc2)=NNC12C=CC(=O)c1c(O)cccc12 (stereo not drawn)  77.6%
16. [Ag].[Ag].[NH-]S(=O)(=O)c1ccc(N=Nc2cc(N=Nc3ccc(S([NH-])(=O)=O)cc3)c3c(NC(=O)C(Cl)Cl)cccc3c2OC(=O)C(Cl)Cl)cc1.[c-]1nccs1.[c-]1nccs1  80.9%
17. O=[N+]([O-])c1cccc(N=C(Nc2cccc([N+](=O)[O-])c2)c2ccccc2)c1  84.2%
18. CC(=O)O[C@H]1[C@H](CC#CC#CC[C@@H]2C[C@]3(C)[C@H]4CC=C5[C@H]6[C@@H](C)[C@H](C)CC[C@]6(C(=O)NCCN(CCN)CCN)CC[C@@]5(C)[C@]4(C)CC[C@H]3C(C)(C)[C@H]2OC(C)=O)C[C@]2(C)[C@H]3CC=C4[C@H]5[C@@H](C)[C@H](C)CC[C@]5(C(=O)NCCN(CCN)CCN)CC[C@@]4(C)[C@]3(C)CC[C@H]2C1(C)C  86.1%
19. CN(C)c1ccc(C(c2ccccc2)c2ccc(N(C)C)cc2)cc1  91.5%
20. Cc1cc(N=Nc2ccc(-c3ccc(N=Nc4ccc(O)c(C(=O)O)c4)cc3)cc2)c(N)c(N=Nc2ccc(C(=O)O)cc2)c1N  92.1%
21. Fc1ccc2nc(-c3ccc(-c4noc(-c5ccc(Cl)cc5)n4)cc3)[nH]c2c1  93.1%
22. c1ccc(C2=Nc3ccccc3SC2)cc1  97.5%
23. C=CCn1c(C)nc2cc(Nc3nc(N4CCOCC4)nc4nc[nH]c34)ccc21  101%
24. CCNS(=O)(=O)c1ccc(C)cc1  108%
25. CCCCCCCCCCCCCCC(C(=O)OCC)C(=O)OCC  108%
26. COc1ccc(C2C3CCc4ccccc4C3=NN2C(=O)c2cc(OC)c(OC)c(OC)c2)cc1O (stereo not drawn)  109%
27. COc1cc2c(cc1OCCCOc1cc3c(cc1OC)C(=O)N1CCC[C@H]1C=N3)C=CC(C)(C)O2  109%
28. O=c1[nH]cnc2nc[nH]c12  196%
